{"source": "PubChem BioAssay (NCI)", "note": "About 79,000 compounds went through this panel and 15% of them were active in at least one assay; those are over-represented in the sample as a whole. Unmarked numbers belong to inactive results. The source made the active and inactive calls. No stated cut-off is given here; in the data, active means growth inhibition above about 70%; inactive means the rest. Where a SMILES comes first, the peptide text is derived from it. Bridges are numbered along the chain shown (N, C = ends). Roman numbers before positions name the chains, in order. [ ]: non-standard residue; d: D form. The star is where a group is joined. Quinoxaline2carbonyl = O=C(c1cnc2ccccc2n1)*; NMeV = CN[CH](C(=O)O)C(C)C; NMeC = CN[CH](CS)C(=O)O", "data": [{"test": "NCI Yeast Anticancer Drug Screen. Data for the mlh1 rad18 strain (AID 175)", "conditions": "S. cerevisiae mlh1 rad18 strain growth inhibition; at 50.0 µM; stronger effect = higher value", "procedure": "Growth inhibition of yeast strains with defined genetic alterations is measured as a screen for potential anti-cancer activity. Selected strains with alterations in DNA damage repair or cell cycle control were exposed to compounds and growth inhibition was measured relative to vehicle treated controls. The strain used in this assay is mlh1 rad18", "values": [{"smiles": "Cc1ccc([NH-])cc1.Cc1ccc([NH-])cc1.[Cl][Pt+2][Cl]", "growth inhibition": "-11.3%"}, {"smiles": "C[N+](C)(C)CC1CCC/C1=N/O", "note": "(stereo not given)", "growth inhibition": "34.9%"}, {"smiles": "CCOc1ccc2ccccc2c1OP(=O)(OCC)OCC", "growth inhibition": "25.6%"}, {"smiles": "C=[CH][Pb]([CH]=C)([CH]=C)[O]C(C)=O", "growth inhibition": "99% (active)"}, {"smiles": "CNC(C)Cc1ccccc1OC", "note": "(stereo not given)", "growth inhibition": "11.4%"}, {"smiles": "[Se]=[Mo]=[Se]", "growth inhibition": "-33.9%"}, {"smiles": "Cc1ncc([N+](=O)[O-])n1C(C)C(=O)Nc1ccc(N(CCCl)CCCl)cc1", "note": "(stereo not given)", "growth inhibition": "13.2%"}, {"smiles": "CCC1(CCBr)C(=O)NC(=O)NC1=O", "growth inhibition": "2.3%"}, {"smiles": "CCN(CC)CCn1c(=O)c2ccccc2n(CCN(CC)CC)c1=O", "growth inhibition": "10.4%"}, {"smiles": "Cc1cccc(C)c1NC(N)=S", "growth inhibition": "3.25%"}, {"smiles": "CC12CCC3C4CCC(=O)C=C4CCC3C1CC1CC(=O)OC12", "note": "(stereo not given)", "growth inhibition": "-2.8%"}, {"smiles": "CO[C@H](C)[C@](O)(C(=O)OCC1=CCN2CC[C@@H](O)[C@H]12)C(C)C", "growth inhibition": "-13.6%"}, {"smiles": "CS(=N)(=O)CCC(N)P(=O)(O)O", "note": "(stereo not given)", "growth inhibition": "-27.9%"}, {"smiles": "CC(=O)CCC(=O)O.[Ni]", "growth inhibition": "1.9%"}, {"smiles": "C=C[C](=C)[Pb]([CH2]C)([CH2]C)[CH2]C", "growth inhibition": "5.5%"}, {"smiles": "CC(C)OP(=O)(NC(=S)c1ccccc1)OC(C)C", "growth inhibition": "13.9%"}, {"smiles": "CCCn1cc2c3c(cccc31)[C@H]1C[C@@H](C)CN(C)[C@@H]1C2", "growth inhibition": "36.5%"}, {"smiles": "Cc1nc2ccccc2c(=O)n1-c1ccccc1", "growth inhibition": "-3.8%"}, {"smiles": "NC(c1ccccc1)P(=O)(O)O", "note": "(stereo not given)", "growth inhibition": "-33.3%"}, {"smiles": "c1ccc(-c2c[se]nn2)cc1", "growth inhibition": "10.1%"}, {"smiles": "c1ccc([As](c2ccccc2)c2ccccc2)cc1", "growth inhibition": "5.05%"}, {"smiles": "CN1CN(c2ccccc2)C2(CCN(CCC3COc4ccccc4O3)CC2)C1=O", "note": "(stereo not given)", "growth inhibition": "-1.35%"}, {"smiles": "CC(=O)Cc1c[nH]c2ccccc12", "growth inhibition": "-25.2%"}, {"smiles": "C[As+](c1ccccc1)(c1ccccc1)c1cccc2ccccc12", "growth inhibition": "34.3%"}, {"smiles": "O=C(CBr)OCCOC(=O)CBr", "growth inhibition": "-3.95%"}, {"smiles": "C=CCN1CC2CN=NC2(C#N)C1", "note": "(stereo not given)", "growth inhibition": "-4.95%"}, {"smiles": "CCN1/C(=C/C=C2\\CCC(/C=C/c3sc4ccc(Cl)cc4[n+]3CC)=C2N(c2ccccc2)c2ccccc2)Sc2ccc(Cl)cc21", "growth inhibition": "56.7%"}, {"smiles": "Cn1cnc([N+](=O)[O-])c1[Se]c1nc(N)nc2nc[nH]c12", "growth inhibition": "-17.9%"}, {"smiles": "C=CCOCN1c2cc(OC)c([C@@]3(C(=O)OC)C[C@@H]4CN(CCc5c3[nH]c3ccccc53)C[C@](O)(CC)C4)cc2[C@@]23CCN4CC=C[C@@](CC)([C@@H](OC(C)=O)[C@](O)(C(=O)OC)[C@H]12)[C@H]43", "growth inhibition": "-16.4%"}, {"smiles": "O=[N+]([O-])c1cccc(C(Cl)Cl)c1", "growth inhibition": "-2.25%"}, {"smiles": "CC1CN=C(NCc2ccccc2)S1", "note": "(stereo not given)", "growth inhibition": "-6.6%"}, {"smiles": "CC(=O)CC(C)=O.CC(=O)CC(C)=O.CC(=O)CC(C)=O.[La]", "growth inhibition": "1.15%"}, {"smiles": "Cc1ccc(S(=O)(=O)Nc2cc(C)cc(CCN)c2C)cc1", "growth inhibition": "-10.1%"}, {"smiles": "[N-]=[N+]=CC(=O)CCC(=O)C=[N+]=[N-]", "growth inhibition": "-67.8%"}, {"smiles": "COC(=O)C1=C(O)C(C(=O)OC)C2/C(=[N+](/[O-])O)c3c(cc([N+](=O)[O-])cc3[N+](=O)[O-])C1C2[N+](=O)[O-]", "note": "(stereo not given)", "growth inhibition": "90.7% (active)"}, {"smiles": "COc1ccc(S(=O)(=O)F)cc1NC(=O)c1ccc2ccccc2c1O", "growth inhibition": "41.6%"}, {"smiles": "CC1NC(=O)C(NC(=O)c2cnc3ccccc3n2)COC(=O)C(C(C)C)N(C)C(=O)C2CSSCC(C(=O)N(C)C(C(C)C)C(=O)OCC(NC(=O)c3cnc4ccccc4n3)C(=O)NC(C)C(=O)N2C)N(C)C1=O", "note": "(stereo not given) (I: Quinoxaline2carbonyl-SA[NMeC][NMeV] / II: Quinoxaline2carbonyl-SA[NMeC][NMeV]; ester I:1-II:C, I:C-II:1; disulfide I:3-II:3; configuration not given here)", "growth inhibition": "89.7% (active)"}, {"smiles": "C#CC1(OC(C)=O)CCC2C3CCC4=CC(=O)CCC4(C)C3CCC21C", "note": "(stereo not given)", "growth inhibition": "19.7%"}, {"smiles": "CCC[As](=O)(O)CC[As](=O)(O)CCC", "growth inhibition": "14.4%"}, {"smiles": "CN(C)C1(c2ccc3ccccc3c2)CSC1", "growth inhibition": "2.25%"}]}]}
